Mito fusion yeast – blocks mitochondrial division or promotes mitochondrial fusion; AID 485298; 0.23% of 320,000 active; Potency, µM (doses to about 46.1 µM), hits mostly activators; S. cerevisiae fusion-defective mutant growth rescue, CellTiterGlo 48 h; also: nearly all actives have a fitted effect of over 45% in size
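S. cerevisiae fusion-defective temperature-sensitive mutants (e.g. fzo1-1, mgm1-5) grown 48 h at 37C in YPEG (ethanol/glycerol non-fermentable) medium with 23 nl compound per well; growth rescue read as CellTiterGlo luminescence.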
TDP-43 yeast inh – rescues yeast growth from TDP-43 toxicity; TDP-43 expressing yeast growth rescue, BacTiter-Glo, 24 h; AID 652104; 1.8% of 410,000 active; Potency, µM (titrated, usually from 46.1 µM), usual class: activators; also: nearly all actives have a fitted effect of over 50% in size
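Yeast expressing TDP-43 (pregrown in raffinose, seeded at OD600=0.02 in galactose medium) exposed to compounds 24 hr at 30 deg C. Growth read by BacTiter-Glo luminescence; rescue of toxicity appears as increased signal.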
Abeta rescue – compounds reversing amyloid beta toxicity in yeast; Potency, µM (highest dose often 46.1 µM), hits mostly activators; yeast expressing A-beta42, growth rescue, OD600, 48 h; response scale: 0% DMSO, 100% iron-clioquinol control; 0.063% of 410,000 active; also: nearly all actives have a fitted effect of over 55% in size
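Yeast A-beta toxicity model in growth medium with pinned compounds, 48 h at 30 C; growth read as absorbance at 600 nm. Normalized to FeCl3/clioquinol equimolar mix (positive) and DMSO (negative).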
aSyn yeast inh – rescues yeast growth from alpha-synuclein toxicity; Yeast expressing alpha-synuclein, growth rescue, BacTiter-Glo, 24 h; Potency, µM (doses to about 46.1 µM), hits mostly activators; 0.14% of 370,000 active; also: nearly all actives have a fitted effect of over 65% in size
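Galactose-induced alpha-syn yeast (OD600=0.02, raffinose-pregrown) + pinned cpd, 24 hr, 30 deg C; growth by BacTiter-Glo luminescence. Growth restoration scores as activation.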
FUS suppressor – FUS proteinopathy suppression in yeast. 0.24% of 390,000 active. S. cerevisiae FUS-expressing, growth rescue, OD600, 24 h. Potency, µM (doses to about 76.6 µM), hits mostly activators; also: nearly all actives have a fitted effect of over 55% in size
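FUS-expressing yeast, raffinose-pregrown, induced in 2% galactose minimal medium at OD 0.005; compounds in a dilution series, 24hr at 30C. Growth restoration read as absorbance at 600 nm. CP55940 positive control, DMSO negative.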
Hits are given with their value; – = inactive; ? = inconclusive; · = no result shown; ! = not confirmed by another sample; [ ] = remark or other dose. An excerpt weighted towards active compounds, which were near 2.2% of everything screened. Calls follow the shape of the dose curve; as a rule, active = well fitted curve in the direction sought with a large enough effect; inconclusive = small, poorly fitted or top-dose-only effect, or another doubt; inactive = no such curve, though single readings can be large; an effect the other way counts as inactive or inconclusive.

SMILES	Mito fusion yeast	TDP-43 yeast inh	Abeta rescue	aSyn yeast inh	FUS suppressor
O=C(Nc1ccccc1)C(Cl)C(=O)c1ccccc1 (stereo not given)	–	–	–	–	–
Cc1cc(C)cc(-n2c(C)nc3cc(C(=O)NCc4ccccc4Cl)ccc32)c1	·	·	–	·	?
O=Cc1c(Sc2ccccn2)nc2ccccn2c1=O	–	–	–	–	–
Cc1ccc(C(=O)NC(C#N)=C(Cl)Cl)cc1	–	11.2µM	–	–	–
Cc1cc(OCc2cccc(S(=O)(=O)N3CCOCC3)c2)ccc1Cl	–	35µM	–	–	–
Cc1ccc(NC(=O)CSc2nc3ccc(NC(=O)c4cccc(Cl)c4)cc3s2)c(C)c1	·	–	–	·	–
O=C(N/N=C/c1c[nH]c2ccccc12)C1COc2ccccc2O1 (stereo not given)	–	–	–	–	–
CCCCCCOc1ccc(C(=O)O)cc1C#N	?	22µM	–	–	·
O=Cc1c(Sc2ccccc2)nc2ccccn2c1=O	–	13µM	–	–	–
O=C(COC(=O)c1ccccc1OCc1cccc(Br)c1)Nc1ccc(Br)cc1	·	·	·	–	·
O=C(CSc1ccccc1Cl)c1ccco1	–	16µM	–	–	–
Cc1ccccc1Nc1c(-c2ccccn2)nc2c(C)cccn12	–	–	11.2µM	–	–
CCn1c(C)c(C)c2cc(C(=O)Nc3cccc(Cl)c3)ccc21	–	–	–	–	–
C=CCc1ccccc1OCC(O)CN1C(=O)c2ccccc2C1=O (stereo not given)	–	11µM	–	–	–
Cc1cc(C)cc(-n2ccnc2SCC(=O)Nc2cccc3ccccc23)c1	·	20µM	–	–	–
FC(F)(F)c1ccc(-c2nnc(-c3cccnc3)o2)cc1	–	13µM	–	–	–
COc1ccc(N2CCN(C(=O)c3ccc(N(C)S(=O)(=O)c4ccc(C)cc4)cc3)CC2)cc1	–	13µM	–	–	?
CCC[C@H]1[C@@H](NC(=O)Nc2ccc3c(c2)OCO3)CC[C@@]23CCCN2C(=O)CCC[C@@H]13	·	·	·	·	–
CC(C)Oc1ccc(C(=O)O)cc1	–	13µM	–	–	–
CC1CCN(S(=O)(=O)c2ccc3c(c2)CC(C)N3C(=O)C2CCC2)CC1 (stereo not given)	?	18µM	·	–	?
CCOc1ccc(CCNC(=O)c2nc(-c3cccc(F)c3)n3c2CCCCC3)cc1OCC	·	17.8µM	–	·	?
Cc1ccc(C(=O)Cn2nc(C)c([N+](=O)[O-])c2C)c(C)c1	–	–	–	–	–
O=C(c1ccc([N+](=O)[O-])cc1)N1CCN(c2ccc(Nc3ccccc3)nn2)CC1	·	–	–	·	–
O=[N+]([O-])c1ccc(Oc2cccc(Br)c2)c2ccncc12	–	16µM	–	–	–
CCOC(=O)c1c(S(=O)(=O)NCC(=O)Nc2ccc(F)cc2C)c(C)n(C)c1C	·	–	–	·	–
SMILES	Mito fusion yeast	TDP-43 yeast inh	Abeta rescue	aSyn yeast inh	FUS suppressor
Cc1cccc(COC[C@H](CC(C)C)N2CCN(C(=O)c3ccc(C(C)(C)C)cc3)CCC2=O)c1	·	22.4µM	–	–	?
CCOC(=O)c1ccc(NC(=O)c2cccc3c2C(=O)N(CC2CCCO2)C3)cc1 (stereo not given)	–	22µM	–	–	?
O=[N+]([O-])c1ccccc1/C=C/C=N/Nc1ccc(S(=O)(=O)Nc2ccc(Cl)cc2)cc1[N+](=O)[O-]	–	–[9.22 µM]	–	–	–
Cc1ccc(C(=O)NC2CCc3ccccc3C2=O)cc1 (stereo not given)	–	14µM	–	–	–
Cc1cc(C)cc(C(=O)O/N=C(\N)c2ccc(Br)cc2)c1	–	35µM	–	–	–
CCOc1ccc(CCNC(=O)CSc2nc3ncc(Cl)cc3[nH]2)cc1OCC	–	–	–	–	–
CNC(=O)/C(C#N)=C/c1c(N2CCN(c3ccccc3)CC2)nc2c(C)cccn2c1=O	–	–	–	–	–
CCOc1nc(S(=O)(=O)c2ccc(C)cc2)c(Cl)s1	–	–	–	–	–
Cc1nc2c(OCc3ccc(F)cc3)cccn2c1N(C)C(=O)CCC1CCCC1	·	–	–	–	–
CCCCc1c(C)c2cc(C)ccc2[nH]c1=O	–	10µM	–	–	–
O=c1c2ccccc2sn1-c1ccc(S(=O)(=O)N2CCOCC2)cc1	·	·	·	–	·
O=C(O)CC1(CC(=O)Nc2ccc3c(c2)OCCCO3)CCCCC1	–	–	–	–	–
Cc1ccc(N2CCN(c3nc4ccc(C)cc4n4nnnc34)CC2)c(C)c1	·	–	–	·	–
CC(C)c1ccccc1NC(=O)CN1C(=O)c2ccccc2C1=O	–	–	–	–	–
COc1ccc(C(=O)O/N=C(\N)c2ccccc2)cc1OC	?	?	–	–	–
Cc1ccc(-c2cc(C(=O)N3CCN(c4ccccc4O)CC3)c3ccccc3n2)cc1	–	–	–	–	–
COCCNc1nc2cc(-c3ccccc3OC)sc2c(=O)n1C	·	14µM	–	–	–
COC(=O)[C@]12C[C@H](CC(=O)NCc3ccccc3)C(=O)N(Cc3ccc(Cl)cc3Cl)C1=C[C@H](C(C)(C)C)O[C@@H]2C	·	·	·	·	–
Cc1cc(OCc2cc(C(=O)N(C)C(C)c3ccccn3)no2)cc(C)c1Cl (stereo not given)	–	22µM	?	–	?
Cc1occc1C(=O)N1CCN(c2ccc([N+](=O)[O-])cc2)CC1	–	–	–	–	–
S=C(NCc1ccccc1)C(=S)NCc1ccccc1	·	–	8.9µM	–	–
Cc1ccccc1-n1c(SCC(=O)c2cc(C)n(C)c2C)nnc1-c1cccnc1	–	–	–	–	–
COc1ccc([C@H]2CC(=O)C=C(c3cccc(OC)c3OC)C2)cc1OC	–	22µM	?	–	–
O=C(Nc1nc(-c2cccs2)cs1)c1ccc(Cl)s1	–	3.5µM	–	–	–
CSc1cc(-c2ccncc2)nc(-c2ccc(Cl)cc2)c1	–	11µM	–	–	–
SMILES	Mito fusion yeast	TDP-43 yeast inh	Abeta rescue	aSyn yeast inh	FUS suppressor
COc1ccc(Nc2nc(-c3cccs3)cs2)c(OC)c1	–	12.6µM	–	·	–
Cc1nc(NCc2ccccn2)c2c3c(sc2n1)CCCC3	20µM	–	–	–	–
Brc1ccc(CSc2ncnc3nc[nH]c23)cc1	12.6µM	?	–	–	–
Cc1ccccc1CSCCNC(=O)CCSc1ccccc1	–	16µM	?	–	–
CCCN1CNc2c(c(=O)[nH]c(=S)n2CCc2cccc(C)c2C)C1	·	·	·	–	·
Cc1nn(-c2ccccc2C(=O)O)c(=O)c2ccccc12	–	–	–	–	–
Cc1nc2scc(C)n2c(=O)c1S(=O)(=O)N1CCN(c2ccccc2)CC1	–	–	–	–	–
O=c1oc(=O)c2ccccc2c2ccccc12	·	–	–	–	·
CCCCCCCCCCCCCCCC[n+]1cccc(C(=O)N(CC)CC)c1	–	–	–	–	28µM!
COc1ccc(-c2cc(C(=O)N3CCN(c4ncccn4)CC3)c3ccccc3n2)cc1	–	13µM	–	–	–
O=[N+]([O-])c1cccc(N/N=C/c2cccc(O)c2O)c1	–	12.6µM	–	–	–
